Out of some 5,500 compounds screened, about 2,000 (36%) were called active. Another 18% or so got no clear call; they are omitted. Cut-off read from the data, not from the text of the source: active = normalized growth mostly below about 0.91 (no sharp cut-off); inconclusive = no clear call, values can overlap the other calls; inactive = mostly above about 0.92. The list shows a part of the results.
Experiment: chemical genetic growth profiling, strain panel (AID 1159580);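 note: tested at 20 µM; growth read once vehicle control cultures reached saturation at 30 °C; 1 = growth at the plate median or of vehicle wells; lower values mean less growth of the strain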
Conditions: S. cerevisiae deletion strains, growth OD

Measured: normalized growth

O=c1[nH]c2cc([N+](=O)[O-])c([N+](=O)[O-])cc2[nH]c1=O
inactive: locus YAL013W, strain DEP1, stronger effect = lower value 0.998 | locus YAL040C, strain CLN3, stronger effect = lower value 1.03 | locus YCL061C, strain MRC1 (second series), stronger effect = lower value 1 | locus YDR363W, strain ESC2, stronger effect = lower value 0.986 | locus YER002W, strain NOP16, stronger effect = lower value 0.996 | locus YGR078C, strain PAC10, stronger effect = lower value 1 | locus YGR229C, strain SMI1, stronger effect = lower value 0.977 | locus YJR075W, strain HOC1, stronger effect = lower value 0.987 | locus YMR263W, strain SAP30, stronger effect = lower value 1 | locus YNL128W, strain TEP1, stronger effect = lower value 1.01 | locus YNL153C, strain GIM3, stronger effect = lower value 1.01 | locus YNL175C, strain NOP13, stronger effect = lower value 1.01 | locus YNL197C, strain WHI3, stronger effect = lower value 0.989 | locus YNL224C, strain SQS1, stronger effect = lower value 0.989 | locus YNL322C, strain KRE1, stronger effect = lower value 0.986 | locus YOR083W, strain WHI5 (second series), stronger effect = lower value 0.969 | locus YPL055C, strain LGE1, stronger effect = lower value 0.988 | locus YPL241C, strain CIN2, stronger effect = lower value 1

Source: PubChem BioAssay AID1159580 (chemical genetic matrix, 2015)
